# Screens as filed in PubChem.
# The list is not random: actives were taken first. Their share in the collection is about 17%.
# S2 tox – Viability Counterscreen for Primary qHTS for Inhibitors of ATXN expression; S2 cells (HEK-293 line with an ATXN2-luciferase reporter) viability, CellTiter-Fluor protease fluorescence, 24 h; Potency, µM (doses to about 56.7 µM), hits mostly cytotoxic; 0.49% of 400,000 active; note: nearly all actives have a fitted effect of over 40% in size
# TDP1 cell CPT – qHTS for Inhibitors of human tyrosyl-DNA phosphodiesterase 1 (TDP1): qHTS in cells in presence of CPT. AID 686979, 2013. chicken DT40 Tdp1-/-;hTDP1 cells + 20 nM CPT, ATP luminescence, 48 h. 12% of 420,000 active. Potency, µM (titrated, usually from 46.2 µM), for inactives: top-dose activity change, negative = growth inhibition, actives largely listed as inhibitors; note: % is set by controls: 0 for no effect and ±100 for the full control effect; nearly all actives have a fitted effect of over 55% in size
#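 Chicken DT40 Tdp1-/- cells stably complemented with human TDP1 were seeded at 400 cells/well in medium containing 20 nM camptothecin, exposed to pin-transferred compounds, and grown at 37 °C for at least 48 hr. Viability was read as ATP luminescence.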
# TGFb inhibitor – qHTS for Inhibitors of TGF-b; AID 588855, 2011; Potency, µM (doses to about 46.1 µM), without a hit: at the top dose activity, negative = inhibition, hits mostly inhibitors; HepG2 CAGA-GFP TGF-b/SMAD3 reporter, GFP fluorescence, 18 h; TGF-beta stimulated, 500 pg/mL final; 1.2% of 410,000 active; note: % is set by controls: 0 for no effect and ±100 for the full control effect; nearly all actives have a fitted effect of over 65% in size
#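 GFP signal (ex488/em500-530) from TGF-beta-stimulated HEPG2 CAGA-GFP cells, 500 pg/mL final, 18 h at 37 degrees C in DMEM plus 1% FBS, normalized to unstimulated and DMSO-stimulated controls.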
# ATXN2 expr inh – Primary qHTS for Inhibitors of ATXN expression; HEK-293 ATXN2-luciferase reporter, luminescence, 24 h; Potency, µM (doses to about 57 µM), for the others: at the highest dose activity change, negative = inhibition, hits mostly inhibitors; 0.72% of 360,000 active; note: % is set by controls: 0 for no effect and ±100 for the full control effect; nearly all actives have a fitted effect of over 55% in size
#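 ATXN2-luciferase reporter cells (luciferase flanked by upstream and downstream ATXN2 gene portions) were treated 24 h at 37 °C with compounds at up to 57 uM. SteadyGlo luminescence gave expression; GF-AFC fluorescence gave viability.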
# TDP1 cell noCPT – qHTS for Inhibitors of human tyrosyl-DNA phosphodiesterase 1 (TDP1): qHTS in cells in absence of CPT; Potency, µM (highest dose often 46.2 µM), for inactives: at the highest dose activity change, negative = growth inhibition, actives largely listed as inhibitors; 15% of 420,000 active; DT40 Tdp1-/- hTDP1 cells, no CPT, ATP luminescence, 48 h; note: % is set by controls: 0 for no effect and ±100 for the full control effect; nearly all actives have a fitted effect of over 55% in size
#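 No-CPT arm: Tdp1-/-;hTDP1 DT40 cells (400/well) plus compounds, incubated ≥48 hr at 37 °C. Readout CellTiter-Glo luminescence.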
# HepG2 tox – qHTS for Inhibitors of TGF-b: Cytotox Counterscreen | HepG2 CAGA-GFP viability, ATP luminescence, 18 h | Potency, µM (top dose mostly 46.1 µM), inactives show at the highest dose activity change, negative = cytotoxicity, most hits filed as cytotoxic | 0.76% of 410,000 active
#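 HepG2 CAGA-GFP cells (1000/well, DMEM with 1% FBS) received compound, then TGF-beta at 500 pg/mL final, and were incubated 18 hours at 37 degrees C. Viability was read by CellTiter-Glo luminescence. Media-only wells were set as complete cell-killing and DMSO as no toxicity.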
# Numbers without * were called inactive; i = inactive; ? = inconclusive; nt = no result shown; ! = a repeat was not active; [ ] = remark or other dose. Calls come from the whole dose curve; as a rule, active = well fitted curve in the direction sought with a large enough effect; inconclusive = small, poorly fitted or top-dose-only effect, or another doubt; inactive = no such curve, though single readings can be large; an effect the other way counts as inactive or inconclusive. Potency is the fitted concentration of half-maximal effect.
SMILES,S2 tox,TDP1 cell CPT,TGFb inhibitor,ATXN2 expr inh,TDP1 cell noCPT,HepG2 tox
Cc1ccc(N2CCN(/N=C/c3sccc3C)CC2)cc1,i,-18.1%,-11.8%,2.8%,-29.2%,-6.3%
O=C1c2ccccc2C(Nc2cccnc2)N1Cc1ccc2c(c1)OCO2 (stereo not given),i,0.8%,?,6.4%,-9.7%,-21.9%
COc1ccc2nc(N/C(N)=N/C(=S)Nc3c(C)cccc3C)nc(C)c2c1,?,16.4µM*,?,nt,20.6µM*,-4.1%
Cc1cccc(Cn2c(-c3cccc(Br)c3)nc3ccccc32)c1,nt,18.4µM*,?,nt,16.4µM*,-24.6%
O=C(c1cc([N+](=O)[O-])ccc1N1CCCCC1)N1CCc2ccccc21,?,14.6µM*,-0.2%,?,4.61µM*,-2.6%
COc1cccc(C2=NOC(C(=O)Nc3cccnc3Cl)C2)c1OC (stereo not given),i,-3.7%,0.5%,0.4%,-15.9%,0.0%
COc1cccc(-c2cc3nc(NCCCN(C)C)n(C)c(=O)c3s2)c1,i,?,?,-24.8%,?,-77.8%
CCN(C(=O)c1cc2c(=O)n3cccc(C)c3nc2n1CCCOC)C1CCCCC1,i,20.6µM*,3.6%,-21.5%,16.4µM*,-7.6%
Oc1ccc(Cl)cc1-c1cc(-c2ccco2)[nH]n1,i,9.2µM*,?,14.6%,18.4µM*,-43.8%
COc1ccc(CNC(=O)c2cnc3sc(N4CCOCC4)nn3c2=O)cc1,nt,-10.1%,5.5%,nt,-24.2%,1.6%
CCN1CCN(c2cc(C)c3cc(NC(=S)NCc4cccs4)ccc3n2)CC1,?,?,-5.0%,nt,20.6µM*,-35.8%
O=C1c2cccc(OCC(=O)N3CCCc4ccccc43)c2CCN1Cc1cccnc1,i,23.1µM*,?,-25.7%,9.2µM*,-19.5%
Cc1cc(CN(C)C(=O)c2cc(COc3ccc(F)cc3Cl)on2)n[nH]1,i,6.6%,7.6%,28.6%,?,2.4%
Cc1nc2ccc(S(=O)(=O)N(CC(=O)Nc3cccc(Cl)c3)Cc3ccccc3)cc2s1,?,?,?,?,16.4µM*,-19.0%
O=C(Nc1nc2n(n1)C(c1ccc(F)cc1)C=C(c1ccccc1)N2)c1cccc([N+](=O)[O-])c1 (stereo not given),?,18.4µM*,-25.1%,1.8%,10.3µM*,-10.8%
CCCCC1C(=O)CC[C@H]2[C@@H]1CC(=O)[C@@H]2C/C=C\CCCC(=O)O (stereo not given in full),i,?,7.2%,?,20.6µM*,-11.9%
Fc1ccc2nc(Nc3nc4cc5c(cc4s3)OCO5)sc2c1,i,?,?,116.0%,?,-45.9%
Cc1cc(NC(=O)CN2C(=O)CSc3ccc(S(=O)(=O)N(C)C)cc32)ccc1Br,?,?,?,-23.5%,20.6µM*,-15.1%
O=C(Nc1cccc2cccnc12)c1csc([C@@H]2O[C@H](CO)[C@H](O)[C@H](O)[C@H]2O)n1,i,-6.0%,17.7%,-1.4%,2.9%,-6.8%
Cn1c(=O)c2c(nc3n2CC(CO)O3)n(C)c1=O (stereo not given),i,5.2%,-0.1%,17.8%,1.2%,1.3%
CCCc1nc2ccc(C(=O)OC)cn2c1Cc1ccccc1C(F)(F)F,nt,?,?,?,16.4µM*,-36.9%
O=C(Cn1c2c(sc1=O)C1c3ccccc3OCC1CS2)Nc1ccc(Cl)c(Cl)c1 (stereo not given),i,9.2µM*,-17.4%,?,16.4µM*,-4.9%
CCCCN1C2=C(C(=O)CC(C)(C)C2)C(c2ccccc2)C2=C1c1ccccc1C2=O (stereo not given),i,?,-2.6%,-18.1%,16.4µM*,4.1%
CCN1CCN(c2cc(C)c3cc(NC(=S)N4CCN(c5ccccc5)CC4)ccc3n2)CC1,?,7.31µM*,?,-13.7%,10.3µM*,-22.3%
C[C@@]12C(=O)Nc3cc(F)ccc3C(=O)N1[C@H]1c3cc(Br)ccc3OC[C@@H]1[C@@H]2c1ccccc1,i,?,?,-26.6%,?,-13.0%
SMILES,S2 tox,TDP1 cell CPT,TGFb inhibitor,ATXN2 expr inh,TDP1 cell noCPT,HepG2 tox
COc1ccccc1C(=O)NC(=O)CSc1ccc(C)c(C)c1,i,-10.5%,-0.4%,1.5%,-3.6%,-5.0%
Cn1cc(CNC2CCN(c3cccc(NC(=O)c4cccnc4)c3)CC2)cn1,i,6.6%[9.04 µM],nt,nt,-1.8%,nt
CC(C)CN(C(=O)CSc1nnc2ccccn12)C1CCS(=O)(=O)C1 (stereo not given),i,-8.5%,-1.4%,10.1%,3.8%,6.3%
O=C(COC(=O)c1c2c(nc3ccccc13)/C(=C/c1ccco1)CC2)NC1CCCC1,nt,16.4µM*,?,4.7%,?,-1.9%
CCCCNC(=O)N1CCCC(C(=O)c2cc(C)c(OC)c(C)c2)C1 (stereo not given),i,?,-29.1%,-13.8%,16.4µM*,-33.1%
Cc1ccnn1CC(=O)N/N=C/c1ccc([N+](=O)[O-])s1,i,25.9µM*,11.2µM*,?,23.1µM*,-122.0%
CC(C)Cn1c(N)c(C(=O)COC(=O)c2cccc(F)c2)c(=O)n(C)c1=O,i,?,-1.0%,nt,?,-5.9%
O=S(=O)(c1ccc(Cl)cc1)c1nc(-c2ccccc2F)oc1NCc1ccccc1,i,?,-19.0%,0.9%,18.4µM*,-7.0%
CCN(CC)CCN1C2=C(C(=O)CC(C)(C)C2)C(c2cccc(F)c2)C2=C1CC(C)(C)CC2=O,nt,-28.3%,2.1%,-22.1%,?,-28.0%
CCOc1ccccc1N(CC(=O)N1CCc2ccccc2C1)S(=O)(=O)c1ccccc1,?,?,-29.5%,-13.2%,?,-24.9%
COc1ccc(C(=O)/C=C2\Sc3ccccc3N2C)cc1,nt,-2.6%,8.7%,33.0%[11.3 µM],?,-12.1%
O=S1(=O)CCOC[C@H](c2ccccc2)N1Cc1cccc(F)c1,i,?,?,8.4%,12.6µM*!,-15.3%
Cc1ccccc1C(=O)N/N=C/c1cccc2ccccc12,i,-0.6%,5.1%,44.3%,-17.6%,2.2%
